Source: PubChem BioAssay AID1159580 (chemical genetic matrix, 2015)
Where “and” joins values, the source holds several entries; their conditions need not be identical. Equal values may be shown once. Among all 5,500 compounds or so, about 2,000 (36%) were called active. About 18% were inconclusive and are not listed. No stated cut-off is given here; in the data, active means normalized growth mostly below about 0.91 (no sharp cut-off); inconclusive means no clear call, values can overlap the other calls; inactive means mostly above about 0.92. Some of the results follow.

Assay: chemical genetic growth profiling, strain panel (AID 1159580);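 further: tested at 20 µM; growth read once vehicle control cultures reached saturation at 30 °C; 1 = growth at the plate median or of vehicle wells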
Conditions: S. cerevisiae deletion strains, growth OD

Measured: normalized growth

S=c1nc[nH]c2nc[nH]c12
inactive: locus YAL013W, strain DEP1, stronger effect = lower value 0.996 | locus YAL021C, strain ccr4, stronger effect = lower value 1.02 | locus YAL026C, strain drs2, stronger effect = lower value 0.991 | locus YAL030W, strain snc1, stronger effect = lower value 1.02 | locus YBL061C, strain skt5, stronger effect = lower value 1.02 | locus YBR009C, strain hhf1, stronger effect = lower value 0.997 | locus YBR021W, strain FUR4, stronger effect = lower value 0.997 | locus YBR023C, strain chs3, stronger effect = lower value 1.02 | locus YBR171W, strain sec66, stronger effect = lower value 0.976 | locus YBR229C, strain ROT2, stronger effect = lower value 1 | locus YBR231C, strain swc5, stronger effect = lower value 1.02 | locus YBR279W, strain paf1, stronger effect = lower value 1 | locus YCL011C, strain gbp2, stronger effect = lower value 0.972 | locus YCL016C, strain dcc1, stronger effect = lower value 1.01 | locus YCL029C, strain bik1, stronger effect = lower value 0.976 | locus YCL069W, strain vba3, stronger effect = lower value 0.964 | locus YCR088W, strain abp1, stronger effect = lower value 0.977 | locus YDL005C, strain med2, stronger effect = lower value 0.988 | locus YDL035C, strain GPR1, stronger effect = lower value 1 | locus YDL040C, strain nat1, stronger effect = lower value 1.02 | locus YDL074C, strain BRE1, stronger effect = lower value 1 | locus YDL101C, strain DUN1, stronger effect = lower value 0.996 | locus YDL134C, strain PPH21, stronger effect = lower value 1.01 | locus YDL185W, strain tfp1, stronger effect = lower value 0.964 | locus YDL192W, strain arf1, stronger effect = lower value 0.974 | locus YDR001C, strain nth1, stronger effect = lower value 0.972 | locus YDR069C, strain doa4, stronger effect = lower value 1.02 | locus YDR101C, strain arx1, stronger effect = lower value 1 | locus YDR137W, strain rgp1, stronger effect = lower value 1.02 | locus YDR150W, strain NUM1, stronger effect = lower value 0.999 | locus YDR159W, strain sac3, stronger effect = lower value 0.985 | locus YDR162C, strain NBP2, stronger effect = lower value 0.996 | locus YDR195W, strain ref2 0.992 | locus YDR297W, strain sur2, stronger effect = lower value 1.02 | locus YDR318W, strain mcm21, stronger effect = lower value 0.977 | locus YDR334W, strain swr1, stronger effect = lower value 1.05 | locus YDR335W, strain msn5, stronger effect = lower value 1.01 | locus YDR388W, stronger effect = lower value 0.999 | locus YDR392W, strain spt3, stronger effect = lower value 1.01 | locus YDR502C, strain sam2, stronger effect = lower value 0.991 | locus YEL003W, strain gim4, stronger effect = lower value 0.963 | locus YEL037C, strain rad23, stronger effect = lower value 0.977 | locus YEL061C, strain CIN8 (second series), stronger effect = lower value 0.992 | locus YEL061C, strain CIN8, stronger effect = lower value 0.991 | locus YER015W, strain faa2, stronger effect = lower value 1.01 | locus YER016W, strain bim1, stronger effect = lower value 1 | locus YER110C, stronger effect = lower value 0.969 | locus YER111C, strain swi4, stronger effect = lower value 0.966 | locus YER155C, strain BEM2 (second series), stronger effect = lower value 0.963 | locus YER155C, strain BEM2, stronger effect = lower value 0.99 | locus YER167W, strain BCK2, stronger effect = lower value 0.987 | locus YFR010W, strain ubp6, stronger effect = lower value 0.987 | locus YGL078C, strain dbp3, stronger effect = lower value 0.984 | locus YGL086W, strain mad1, stronger effect = lower value 1.01 | locus YGL167C, strain pmr1, stronger effect = lower value 1.01 | locus YGL173C, strain kem1, stronger effect = lower value 1 | locus YGL227W, strain vid30, stronger effect = lower value 0.975 | locus YGL240W, strain doc1, stronger effect = lower value 1.01 | locus YGL248W, strain PDE1, stronger effect = lower value 0.995 | locus YGL253W, strain hxk2, stronger effect = lower value 1.02 | locus YGR078C, strain PAC10, stronger effect = lower value 1 | locus YGR135W, strain pre9, stronger effect = lower value 0.941 | locus YGR252W, strain gcn5, stronger effect = lower value 0.979 | locus YHR013C, strain ard1, stronger effect = lower value 1.06 | locus YHR027C, strain rpn1, stronger effect = lower value 1.01 | locus YHR030C, strain SLT2, stronger effect = lower value 0.999 and 1.02 | locus YHR079C, strain IRE1 (second series), stronger effect = lower value 0.983 | locus YHR079C, strain IRE1, stronger effect = lower value 1 | locus YHR094C, strain hxt1, stronger effect = lower value 0.987 | locus YHR129C, strain ARP1, stronger effect = lower value 1 | locus YHR142W, strain chs7, stronger effect = lower value 0.999 | locus YHR200W, strain rpn10, stronger effect = lower value 0.98 | locus YIL066C, strain RNR3, stronger effect = lower value 1 | locus YIL073C, strain SPO22, stronger effect = lower value 0.934 | locus YIL125W, strain kgd1, stronger effect = lower value 0.994 | locus YIR030C, strain dcg1, stronger effect = lower value 0.974 | locus YJL092W, strain hpr5, stronger effect = lower value 0.986 | locus YJL095W, strain BCK1 (second series), stronger effect = lower value 1.01 | locus YJL095W, strain BCK1, stronger effect = lower value 0.983 and 1.02 | locus YJL115W, strain asf1, stronger effect = lower value 0.972 | locus YJL129C, strain trk1, stronger effect = lower value 0.97 | locus YJL134W, strain LCB3, stronger effect = lower value 0.984 | locus YJL154C, strain vps35, stronger effect = lower value 0.967 | locus YJL164C, strain tpk1, stronger effect = lower value 0.988 | locus YJL166W, strain qcr8, stronger effect = lower value 1.01 | locus YJL168C, strain set2, stronger effect = lower value 0.989 | locus YJL187C, strain SWE1 (second series), stronger effect = lower value 0.997 | locus YJR043C, strain POL32, stronger effect = lower value 1 | locus YJR066W, strain TOR1, stronger effect = lower value 0.975
